These results are taken from PubChem BioAssay (NCI).

Where “and” joins values, the source holds several entries; their conditions need not be identical. Identical values can stand only once. Compounds without any hit were thinned out: in the full panel of roughly 83,000, 20% have a hit.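 Step 1: grow cells in 96-well plates. Step 2: add test compound at a single concentration. Step 3: incubate 48 h. Step 4: record percent growth.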 Calls of active or inactive are those of the source. How the source made its calls: active means growth percent below 10; inactive means the rest.

For this test, the system named is HL-60(TB) leukemia. The test can be described thus: NCI-60 one-dose screen, 48 h (100 = growth as untreated, 0 = no growth, -100 = all killed). The settings on record: 10 µM unless noted.
In the case of `CSc1nc2sc3c(c2c(=O)n1-c1ccc([N+](=O)[O-])cc1)CCCCC3`, the growth is 97.7% (inactive).
To `COc1ccc(/C=C(\C#N)c2ccc([N+](=O)[O-])cc2)c2ccccc12` belongs 85.4% (inactive).
For the molecule `CCCCCCCCCCCCCCCCSC(=NCC)NCC`, the growth was -59.1% (active).
As for `COc1ccc2c(=O)cc(C(Cl)(Cl)Cl)oc2c1`, the figure is -32.6% (active).
To `CC(C)(O)Cn1cc(-c2ccc3nc(OC4CC4)ccc3c2)c2c(N)ncnc21` belongs 97.3% (inactive) and 76.7% (inactive); to `COc1ccc(/C=C(/C(=O)N2CCN(c3ccccc3)CC2)c2cc(OC)c(OC)c(OC)c2)cc1N`, -37.5% (active); to `COc1ccc2[nH]cc(/C=C3\C(=O)Nc4ccccc43)c2c1`, -31.7% (active).
Consider `COc1ccc(C(=O)C2C(c3ccc(OC)cc3)CN(C)C23C(=O)Nc2ccccc23)cc1` (stereo not given), for which the growth was 99.1% (inactive).
As for `O=C(C(=O)N1CCOCC1)c1cn(CCCn2cc(C(=O)C(=O)N3CCOCC3)c3ccccc32)c2ccccc12`, the figure is 91.9% (inactive); as for `COc1cccc(-c2nn(-c3ccccc3)cc2-c2ccnc(NCCCNC(=O)Nc3ccc(Cl)c(Cl)c3)c2)c1`, 16.8% (inactive); as for `CC(C)(C)c1ccc(S(=O)(=O)Oc2ccc3c4c(c(=O)oc3c2)CCCCC4)cc1`, 52% (inactive).
As for `COc1cccc2c1C=C1CCCCC3=Cc4c(OC)cccc4OC13O2`, the figure is 19.1% (inactive); as for `O=C(N/N=C/c1ccccc1O)c1ccncc1`, 29.8% (inactive).
As for `COc1ccc(-c2c(N)noc2-c2cc(OC)c3c(c2)OCCO3)cc1`, the figure is -30.8% (active); as for `c1ccc2c(N3CCCCC3)ncnc2c1`, 51.5% (inactive).
For the molecule `CCOC(=O)Nc1ccc(-c2nc(-c3cccc(OCCN4CCOCC4)c3)c(-c3ccnc(Br)c3)[nH]2)cc1`, the growth was -23.2% (active).
On to `O=C(O)C(Cc1ccc(OS(=O)(=O)Cc2ccccc2)cc1)NS(=O)(=O)Cc1ccccc1` (stereo not given), for which the growth was 109% (inactive) and 82.6% (inactive).
To `C/C(Cc1ccc(Cl)cc1)=C(/c1ccc(Cl)cc1)c1ccc(OCCN(C)C)cc1` belongs -10.1% (active); to `COc1ccc(C(=O)C(O)c2ccc(OC)cc2)cc1` (stereo not given), 97.2% (inactive) and 94.5% (inactive).
As for `O=C(O)c1ccc(-n2cc(/C=N/Nc3ccc(F)cc3)c(-c3cc4ccccc4oc3=O)n2)cc1`, the growth was 6.08% (active).
To `COc1ccc(C(=S)c2cc(OC)c(OC)c(OC)c2)cc1OC(=O)CCl` belongs -33% (active).
As for `Cc1cc(NC(=O)NC(=O)c2ccccc2N(C)C)ccc1Oc1ncc(Br)cn1`, the figure is -13.6% (active) and 20.7% (inactive); as for `Cc1ccc(S(=O)(=O)NCCCNc2nccc(-c3c(-c4cccc(F)c4)nc4occn34)n2)cc1`, 44.8% (inactive); as for `CSc1ccc(C(=O)C[n+]2cccc(C)c2)cc1`, 102% (inactive).
With `CN1C(=O)NC(c2ccc(Cl)cc2)(c2ccc(Cl)cc2)C1=O`, the growth was 78.2% (inactive).
As for `Cc1nn(-c2nc3ccccc3[nH]2)c2c1C(c1ccc(OCc3ccc(F)cc3)cc1)CC(=O)N2` (stereo not given), the figure is 75.8% (inactive); as for `COc1ccc(-c2nsc3c2NC(=O)CC3c2ccc(F)cc2)cc1` (stereo not given), 7.88% (active); as for `O=C(Nn1c2c(sc1=NCc1ccccc1)C(=O)c1ccccc1C2=O)c1cc2ccc1CCc1ccc(cc1)CC2`, 27% (inactive).
As for `CCOc1ccc(C(=O)Cc2ccccc2)cc1`, the figure is 97.4% (inactive); as for `C#CCn1c(-c2cccc(OCCCCl)c2)nc2c1c(=O)n(C)c(=O)n2C`, -15.7% (active); as for `S=c1[nH]cccc1-c1nnc2n1Nc1nc3ccc(Cl)cc3cc1CS2`, 104% (inactive).
With `O=C(CCCCC1CCSS1)Nc1ncnc2n[nH]c(-c3ccc(Oc4ccccc4)cc3)c12` (stereo not given), the growth was 78.8% (inactive).
As for `Clc1ccc2c(NCCNc3nc(N4CCCCC4)nc4ccccc34)ccnc2c1`, the figure is -61.2% (active); as for `CCN(CC)c1nc(SCc2ccccc2Cl)ncc1C`, 89.7% (inactive).
To `NC(=O)Cc1nc(O)cc(=O)[nH]1` belongs 87.4% (inactive).
To `O=S(=O)(CC(O)(c1ccccc1)c1ccccc1)CC(O)(c1ccccc1)c1ccccc1` belongs 108% (inactive); to `O=C(CN1CCN(c2cc3c(cc2F)c(=O)c(C(=O)O)cn3C2CC2)CC1)Nc1ccc(Cl)cc1`, 89.5% (inactive) and 98.4% (inactive); to `COc1cc(/C=N/NC(=O)c2ccccc2Nc2cccc(C(F)(F)F)c2)ccc1O`, 26.9% (inactive).
On to `Nc1ccc(S(=O)(=O)O)c2ccc(N=Nc3ccc(N=Nc4ccc(S(=O)(=O)O)cc4)c4ccccc34)c(O)c12`, for which the growth is 70.5% (inactive).
Consider `O=C1OC(C(O)C(O)CO)C(O)=C1O` (stereo not given), for which the growth was 114% (inactive) and 104% (inactive).
